Rows were chosen to be rich in hits. Some 3.6% of all compounds tested hit in one or more screens of this group.
Peg3 promoter: reduces Peg3 promoter-driven luciferase expression in HeLa; HeLa PEG-Prom luciferase reporter, luminescence, overnight; inhibition, % at 20 µM; actives 1.7% (n = 360,000); AID 588405;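 active = inhibition of at least 50% at 20 µM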
CF NFkB inh: inhibitors of cystic fibrosis induced NF-kB; actives 0.86% (n = 360,000); AID 588850; KKLEB NF-kB-GFP reporter, PAF-induced, GFP fluorescence overnight; inhibition, % at 5 µM;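 active = at least 50% inhibition at 5 µM, scaled per plate between neutral and stimulator controls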;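 also: PAF is a Pseudomonas aeruginosa culture filtrate used as stimulus; plate controls were PAF-stimulated DMSO wells for no effect and unstimulated DMSO wells for full effect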
KKLEB cytotox: reduces viability of KKLEB cystic fibrosis airway cells; KKLEB CF airway cells viability, ATPlite luminescence, overnight; hits give low values; cells stimulated with P. aeruginosa culture filtrate; activity change (cytotoxicity), % at 5 µM; actives 0.36% (n = 360,000);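 active = corrected activity change at or below -50% at 5 µM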
Mdm2-MdmX inh: inhibitors of human Mdm2/MdmX interaction; SaOS-2 split-luciferase Mdm2/MdmX complementation, luminescence; inhibition, % at 8 µM; actives 3% (n = 330,000);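 active = inhibition of at least 50% at 8 µM in the primary screen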
LGR2 inh: Drosophila LGR2 receptor signaling inhibition. HEK293 LGR2, CRE-luciferase, bursicon-stimulated, 4 h. inhibition, % at 9.99 µM. actives 0.35% (n = 380,000). AID 720647;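 active = drop in luminescence signal, shown as inhibition above about 50% in the replicate tests, limit read from the data, passing the limit was not always enough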;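 also: agonist challenge used bursicon conditioned medium at about half maximal strength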
HSP90 refold inh: blocks HSP90-mediated luciferase refolding in reticulocyte lysate | Rabbit reticulocyte lysate, luciferase refolding luminescence, 3 h | inhibition, % at 5.6 µM | actives 0.91% (n = 290,000) | AID 1789;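 active = inhibition above the screen-wide mean plus 3 SD, computed separately per campaign, cut at about 16% in these data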;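 also: 0% = DMSO wells and 100% = 60 µM geldanamycin wells; inhibitors lower the luminescence because luciferase stays unfolded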
HSP90 confirm: confirmation of HSP90 inhibitors. AID 1846. actives 64% (n = 2,300). shares compounds with HSP90 refold inh. inhibition, % at 5.9 µM. rabbit reticulocyte lysate, luciferase refolding luminescence, 3 h; in the data active = inhibition above about 18%;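 also: 0% = vehicle wells and 100% = reference inhibitor wells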
FLuc counter: counter-screen for HSP90 inhibitors: inhibitors of firefly luciferase; shares compounds with HSP90 refold inh; purified native firefly luciferase, luminescence; inhibition, % at 5.9 µM; actives 48% (n = 2,300);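 active = inhibition above the mean inhibition of all tested sample wells plus 3 SD, cut at about 10% in these data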;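 also: 0% = DMSO with luciferase and 100% = wells lacking luciferase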
* hit, by the source's call; . = not tested or not shown.

SMILES | Peg3 promoter | CF NFkB inh | KKLEB cytotox | Mdm2-MdmX inh | LGR2 inh | HSP90 refold inh | HSP90 confirm | FLuc counter
NC(N)=N/N=C/c1cccc([N+](=O)[O-])c1O | 10 | -12 | 20 | 12 | 12 | -2 | . | .
O=C(Nc1cccc(O)c1)c1cc(-c2ccccc2Cl)on1 | -45 | -12 | -42 | -18 | 40 | 41* | 63* | 48*
CN(C)/C=C1/Sc2ccccc2C1=O | -16 | 2 | 4 | -2 | . | 21* | -2 | -16
C[C@@H]1CN([C@@H](C)CO)C(=O)c2cc(NC(=O)Nc3ccc(F)cc3)ccc2O[C@@H]1CN(C)Cc1ccc(Cl)c(Cl)c1 | . | . | . | . | -19 | . | . | .
COc1ccc(C)cc1NC(=O)NNC(=O)C(C)Oc1ccc(F)cc1Cl (configuration not stated) | 9 | 17 | 2 | 9 | -3 | 20* | 3 | -2
C[C@@H]1CCCCO[C@H](CN(C)C(=O)c2ccncc2)[C@@H](C)CN([C@H](C)CO)C(=O)c2cc(NC(=O)Cc3ccccc3)ccc2O1 | . | . | . | . | -5 | . | . | .
C[C@H](CO)N1C[C@H](C)[C@H](CN(C)C(=O)c2cc(-c3ccccc3)on2)OCc2cn(nn2)CCCC1=O | . | . | . | . | 10 | . | . | .
COc1ccc(C#Cc2ccc3c(c2)[C@@H]2[C@@H](CCN2S(=O)(=O)c2ccccc2C)[C@@H](CO)N3)cc1 | . | . | . | . | 2 | . | . | .
CC(C)C#Cc1cnc2c(c1)C(=O)N([C@H](C)CO)C[C@H](C)[C@@H](CN(C)Cc1cncnc1)O2 | . | . | . | . | 0 | . | . | .
CC(=O)N(CCC(Cc1ccccc1)c1ccco1)Cc1ccco1 (configuration not stated) | 13 | -3 | 6 | 9 | -6 | 22* | 4 | 2
C[C@H]1CN([C@@H](C)CO)C(=O)c2ccccc2-c2ccccc2CO[C@H]1CN(C)Cc1ccc2c(c1)OCO2 | . | . | . | . | 7 | . | . | .
CCC(=O)c1ccc(OCC(=O)Nc2ccc(N3CCOCC3)cc2N2CCOCC2)cc1 | 12 | 10 | -19 | 34 | 0 | 28* | -5 | -10
C[C@H]1CN([C@@H](C)CO)C(=O)Cc2cc(NC(=O)Cc3cn(C)c4ccccc34)ccc2O[C@@H]1CN(C)C | . | . | . | . | -6 | . | . | .
Cc1cc(C(=O)Cn2nnc3ccccc3c2=O)c(C)n1Cc1cccs1 | -128 | 0 | -30 | 37 | . | 35* | 53* | 45*
COc1ccc(OC(C)C(=O)Nc2cccc(OC)c2)cc1 (configuration not stated) | 0 | 10 | 3 | -10 | . | 17* | -8 | -8
COc1ccc(C/C(C)=N/NC(=S)Nc2ccccc2F)cc1 | -240 | -14 | -1 | 3 | -33 | 36* | 48* | 35*
CN(C)c1cccc2c(/C=N/O)ccc(N(C)C)c12 | 0 | 8 | -19 | 1 | 24 | 52* | -3 | -6
C[C@H](CO)N1C[C@H](C)[C@H](CN(C)Cc2ccc(C(=O)O)cc2)Oc2ccc(NC(=O)Cn3cnnn3)cc2CC1=O | . | . | . | . | -12 | . | . | .
CCCc1nn(C)c(C(=O)Nc2cccc(Cl)c2)c1Cl | -22 | 1 | 10 | 26 | -5 | 26* | 35* | 36*
COc1cc2c(cc1/C=C/C(=O)O)OC(C)C2 (configuration not stated) | 10 | 1 | 11 | 5 | . | -1 | . | .
O=C(Nc1ncccc1O)c1ccc(OCC2CCCO2)cc1 (configuration not stated) | -30 | -40 | 14 | 2 | 43 | 24* | 44* | 20*
CC1Cc2cc(/C(O)=C3/C(=O)C(=O)N(CCN4CCOCC4)C3c3cccc(O)c3)ccc2O1 (configuration not stated) | -13 | -25 | 15 | 24 | . | 18* | 18* | 8
C[C@H]1CN([C@@H](C)CO)C(=O)c2cc(NC(=O)NC3CCCCC3)ccc2O[C@@H]1CN(C)Cc1ccncc1 | . | . | . | . | 5 | . | . | .
c1ccc(-c2c(-c3ccccc3)n(Cc3ccco3)c3ncnc(NCCCn4ccnc4)c23)cc1 | 37 | 22 | -6 | 47 | . | 11 | . | .
O=c1cc[nH]c2ccc(Cl)cc12 | 7 | -7 | -23 | 7 | -8 | -2 | . | .
C=CCSc1nnc(-c2ccccc2N=Cc2c(C)[nH]n(-c3ccccc3)c2=O)c(=O)[nH]1 | 4 | 14 | -8 | 32 | . | 22* | -4 | -8
COc1cccc(CNc2ncnc3cc(Cl)ccc23)c1 | 1 | 15 | -2 | . | 7 | 0 | . | .
